{
  "source": "PubChem BioAssay (EPA / NIEHS)",
  "note": "“And” between values parts separate entries of the source, which are not always exact repeats. Equal entries are not always repeated. More than one record can exist for a structure, and the calls need not agree. The source made the active and inactive calls. The calls were made as follows: active = hit-call score of the fitted dose curve at least 0.9, where 1 is the maximum; inactive = score below 0.9.",
  "data": [
    {"assay": "BSK_LPS_PGE2: BioMAP Diversity Plus: LPS Assay for Prostaglandin E2 (PGE2) Biomarker Activity (AID 2283082)", "conditions": "primary human HUVEC with PBMC; actives raise or lower the signal", "procedure": "BSK_LPS is a cell-based, multiplexed-readout assay that uses umbilical vein endothelium and peripheral blood mononuclear cells, a human vascular primary cell co-culture, with measurements taken at 24 hours after chemical dosing in a 96-well plate.BSK_LPS_PGE2 is an assay component measured in the BSK_LPS assay. It measures PGE2 antibody related to regulation of gene expression using ELISA technology.Data from the assay component BSK_LPS_PGE2 was analyzed into 1 assay endpoint. This assay endpoint, BSK_LPS_PGE2, was analyzed with bidirectional fitting relative to DMSO as the negative control and baseline of activity. Using a type of binding reporter, gain or loss-of-signal activity can be used to understand changes in the signaling as they relate to the gene PTGER2. Furthermore, this assay endpoint can be referred to as a primary readout, because this assay has produced multiple assay endpoints where this one serves a signaling function. To generalize the intended target to other relatable targets, this assay endpoint is annotated to the gpcr intended target family, where the subfamily is rhodopsin-like receptor.\nThe levels of cell surface (or secreted, indicated by the prefix \"s\") biomarker endpoints were measured by ELISA. Overt cytotoxicity to cells in confluent adherent cultures (all systems other than the BT system) was assessed by measuring total protein levels using sulforhodamine B (SRB) staining in parallel cultures at the time of biomarker measurements, indicated as SRB endpoints. For proliferation assays for adherent cell types, individual cell types are cultured at sub-confluence and relative cell numbers quantified by SRB staining at time points optimized for each system (48 h: 3C and CASM3C systems; 72 h: BT and HDF3CGF systems; 96 h: SAg system). SRB was performed by staining cells with 0.1% SRB after fixation with 10% TCA and reading wells at 560 nm.Viability and proliferation of PBMC (T cells) was quantified by Alamar Blue reduction for the SAg and BT systems. For PBMC viability (referred to as PBMC Cytotoxicity within the assay endpoint names), cells were plated (75,000/well in a 96-well plate) and then chemical samples added for 1 h before addition of activators, SEB and TSST-1 (20 ng/mL final concentration each). Cells were incubated for 90 h. Then, Alamar Blue (20 uL/well) (Invitrogen, Cat DAL1100) was added for 6 h, and the plates were read with a fluorescence microplate reader at 546/580 nm (excitation/emission). For PBMC proliferation, cells were plated and activated as above but incubated for only 16 h prior to addition of Alamar Blue. Plates were read after 6 h.", "values": [
      {"smiles": "O=C1C=CC(=O)C=C1", "AC50": "31.7 µM (active)", "outcome": "inactive"},
      {"smiles": "Nc1ccc(-c2ccc(N)c(N)c2)cc1N", "outcome": "inactive"},
      {"smiles": "COc1ccc(CO)cc1", "outcome": "inactive"},
      {"smiles": "O=c1[nH]c(Cl)c(Cl)cc1Cl", "outcome": "inactive"},
      {"smiles": "CC(C)CCCCCCCOP(=O)(Oc1ccccc1)Oc1ccccc1", "AC50": "13.6 µM (active)"},
      {"smiles": "CC1(C)[C@H](C(=O)O[C@H](C#N)c2cccc(Oc3ccccc3)c2)[C@@H]1C=C(Br)Br", "AC50": "1.67 µM (active) and 92.9 nM (active)"},
      {"smiles": "CCCCCCCCCCCC#N", "AC50": "32 µM (active)"},
      {"smiles": "CCCC[N+](CCCC)(CCCC)CCCC", "outcome": "inactive"},
      {"smiles": "CCc1cc(C)cc(CC)c1-c1c(OC(=O)C(C)(C)C)n2n(c1=O)CCOCC2", "outcome": "inactive"},
      {"smiles": "[Cd+2].[Cl-].[Cl-]", "outcome": "inactive"},
      {"smiles": "Oc1ccc(C2(c3ccc(O)cc3)c3ccccc3-c3ccccc32)cc1", "AC50": "11.8 µM (active)", "outcome": "inactive"},
      {"smiles": "c1ccc(Nc2ccc3ccccc3c2)cc1", "AC50": "20 µM (active)"},
      {"smiles": "CC(C)(C)C(O)C(Oc1ccc(-c2ccccc2)cc1)n1cncn1", "note": "(stereo not given)", "outcome": "inactive"},
      {"smiles": "O=[N+]([O-])C=Cc1ccccc1", "AC50": "5.81 µM (active)"},
      {"smiles": "O=c1c2ccccc2c(=O)c2c1cc(Cl)c1[nH]c3c([nH]c12)c(Cl)cc1c(=O)c2ccccc2c(=O)c13", "outcome": "inactive"},
      {"smiles": "O=C(O)CCCc1ccc(N(CCCl)CCCl)cc1", "outcome": "inactive"},
      {"smiles": "O=[N+]([O-])c1ccc(Cl)cc1", "outcome": "inactive"},
      {"smiles": "CC(C)(c1cc(Cl)c(O)c(Cl)c1)c1cc(Cl)c(O)c(Cl)c1", "AC50": "22.9 µM (active)"},
      {"smiles": "CNC(=O)Oc1cc(C)c(SC)c(C)c1", "AC50": "11.8 µM (active)"},
      {"smiles": "CC(C)(C)C(=O)CCl", "outcome": "inactive"},
      {"smiles": "CC(=O)/C=C/c1ccccc1", "outcome": "inactive"},
      {"smiles": "O=P1(NCCCl)OCCCN1CCCl", "note": "(stereo not given)", "outcome": "inactive"},
      {"smiles": "Oc1cc(Cl)ccc1Cl", "outcome": "inactive"},
      {"smiles": "N#CCCCCC#N", "outcome": "inactive"},
      {"smiles": "Clc1ccc(-c2ccccc2)cc1", "AC50": "17.2 µM (active)"},
      {"smiles": "Cc1ccc(OP(=O)(Oc2ccc(C)cc2)Oc2ccc(C)cc2)cc1", "note": "(tested in a mixture with another compound)", "outcome": "inactive"},
      {"smiles": "O=C(CCl)c1ccccc1", "AC50": "5.38 µM (active)"},
      {"smiles": "COC(C)(C)CCC[C@H](C)C/C=C/C(C)=C/C(=O)OC(C)C", "outcome": "inactive"},
      {"smiles": "C=CCN(CC=C)C(=O)C(Cl)Cl", "outcome": "inactive"},
      {"smiles": "O=C1C(Cl)=C(Cl)C(=O)C(Cl)=C1Cl", "outcome": "inactive"},
      {"smiles": "O=S(=O)(c1ccccc1)c1ccccc1", "outcome": "inactive"},
      {"smiles": "C=CC(=O)OCC(CC)CCCC", "note": "(stereo not given)", "outcome": "inactive"},
      {"smiles": "CC(C)CCCCCCCOC(=O)c1ccccc1C(=O)OCCCCCCCC(C)C", "outcome": "inactive"},
      {"smiles": "COCC(=O)N(c1c(C)cccc1C)N1CCOC1=O", "outcome": "inactive"},
      {"smiles": "O=[N+]([O-])O", "outcome": "inactive"},
      {"smiles": "CCCOC(=O)c1ccccc1C(=O)OCCC", "outcome": "inactive"},
      {"smiles": "CC(C)COP(=O)(OCC(C)C)OCC(C)C", "outcome": "inactive"},
      {"smiles": "CCC(C)c1cc([N+](=O)[O-])cc([N+](=O)[O-])c1OC(=O)C=C(C)C", "note": "(stereo not given)", "AC50": "5.41 µM (active)"}
    ]}
  ]
}
